Test results from the supplement of paper PMC6411743.
± gives the standard deviation of the averaged measurements. The full data set covers some 6,500 targets. This sample favours those with the largest changes.

Compound: Nc1ncnc2c1ncn2[C@@H]1O[C@H](COP(=O)(O)OP(=O)(O)OP(=O)(O)O)[C@@H](O)[C@H]1O [adenosine triphosphate]
Test: NP40-soluble protein abundance relative to vehicle (solubility fold change) (ratio); higher = more soluble protein in presence of ATP
In short: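 Crude Jurkat lysate, prepared by Dounce homogenisation, was exposed to eight concentrations from 0.1 to 10 mM for 10 min at room temperature and then 3 min at 37 °C. Solubilisation used 0.8% NP40 with benzonase for 60 min at 4 °C, followed by ultracentrifugation and TMT labelling of the supernatant for LC-MS/MS. After vsn normalisation of intensities, each value is the fold change against the detergent-processed vehicle within each replicate, across three independent experiments.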

Chain of UniProt P38398 (P38398 whole entry, looked up): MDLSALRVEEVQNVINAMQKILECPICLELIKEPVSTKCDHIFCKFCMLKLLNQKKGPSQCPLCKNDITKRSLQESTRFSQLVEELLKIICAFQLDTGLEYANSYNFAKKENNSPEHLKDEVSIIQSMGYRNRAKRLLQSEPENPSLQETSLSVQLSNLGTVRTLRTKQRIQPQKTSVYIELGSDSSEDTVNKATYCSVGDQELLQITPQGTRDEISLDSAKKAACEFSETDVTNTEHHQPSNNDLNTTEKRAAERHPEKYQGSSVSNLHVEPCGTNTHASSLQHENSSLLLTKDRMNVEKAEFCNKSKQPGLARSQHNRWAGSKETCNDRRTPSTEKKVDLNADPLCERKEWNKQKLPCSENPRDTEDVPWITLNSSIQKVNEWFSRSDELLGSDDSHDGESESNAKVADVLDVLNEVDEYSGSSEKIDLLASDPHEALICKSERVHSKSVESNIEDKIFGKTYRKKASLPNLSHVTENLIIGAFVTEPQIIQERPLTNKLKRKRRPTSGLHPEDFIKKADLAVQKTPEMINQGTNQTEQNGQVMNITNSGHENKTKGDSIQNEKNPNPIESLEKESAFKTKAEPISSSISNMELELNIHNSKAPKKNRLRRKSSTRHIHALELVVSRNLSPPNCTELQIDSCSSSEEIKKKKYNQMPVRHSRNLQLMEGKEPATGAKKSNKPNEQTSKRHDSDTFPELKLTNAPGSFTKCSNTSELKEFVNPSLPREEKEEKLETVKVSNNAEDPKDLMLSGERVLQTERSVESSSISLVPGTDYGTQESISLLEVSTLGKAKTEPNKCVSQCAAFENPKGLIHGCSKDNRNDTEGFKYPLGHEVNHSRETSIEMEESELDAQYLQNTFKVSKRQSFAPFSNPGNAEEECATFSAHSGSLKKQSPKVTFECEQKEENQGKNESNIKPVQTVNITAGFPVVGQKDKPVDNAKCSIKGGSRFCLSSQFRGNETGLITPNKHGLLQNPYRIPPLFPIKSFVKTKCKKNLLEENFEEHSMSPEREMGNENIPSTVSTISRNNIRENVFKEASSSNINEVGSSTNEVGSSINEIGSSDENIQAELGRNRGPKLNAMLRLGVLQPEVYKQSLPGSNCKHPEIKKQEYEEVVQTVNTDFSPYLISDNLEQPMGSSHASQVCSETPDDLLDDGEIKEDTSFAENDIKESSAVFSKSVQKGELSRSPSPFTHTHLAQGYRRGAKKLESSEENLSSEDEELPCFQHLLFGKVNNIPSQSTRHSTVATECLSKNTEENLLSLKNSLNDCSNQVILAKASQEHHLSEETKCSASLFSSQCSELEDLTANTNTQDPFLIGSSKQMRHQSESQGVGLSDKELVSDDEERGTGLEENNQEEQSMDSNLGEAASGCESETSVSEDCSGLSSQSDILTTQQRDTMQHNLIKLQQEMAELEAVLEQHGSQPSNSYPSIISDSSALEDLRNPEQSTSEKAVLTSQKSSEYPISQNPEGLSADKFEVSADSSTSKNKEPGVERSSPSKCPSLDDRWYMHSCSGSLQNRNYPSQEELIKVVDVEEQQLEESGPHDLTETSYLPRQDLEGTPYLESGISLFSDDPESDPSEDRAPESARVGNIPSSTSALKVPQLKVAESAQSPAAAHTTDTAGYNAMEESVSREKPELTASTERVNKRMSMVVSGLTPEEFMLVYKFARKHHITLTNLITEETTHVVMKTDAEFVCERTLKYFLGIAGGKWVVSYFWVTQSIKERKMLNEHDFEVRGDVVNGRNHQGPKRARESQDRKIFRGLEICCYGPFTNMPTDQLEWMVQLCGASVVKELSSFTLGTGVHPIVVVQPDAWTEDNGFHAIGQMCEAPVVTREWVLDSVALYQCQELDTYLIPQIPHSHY
Chain of UniProt P08243 (P08243 whole entry): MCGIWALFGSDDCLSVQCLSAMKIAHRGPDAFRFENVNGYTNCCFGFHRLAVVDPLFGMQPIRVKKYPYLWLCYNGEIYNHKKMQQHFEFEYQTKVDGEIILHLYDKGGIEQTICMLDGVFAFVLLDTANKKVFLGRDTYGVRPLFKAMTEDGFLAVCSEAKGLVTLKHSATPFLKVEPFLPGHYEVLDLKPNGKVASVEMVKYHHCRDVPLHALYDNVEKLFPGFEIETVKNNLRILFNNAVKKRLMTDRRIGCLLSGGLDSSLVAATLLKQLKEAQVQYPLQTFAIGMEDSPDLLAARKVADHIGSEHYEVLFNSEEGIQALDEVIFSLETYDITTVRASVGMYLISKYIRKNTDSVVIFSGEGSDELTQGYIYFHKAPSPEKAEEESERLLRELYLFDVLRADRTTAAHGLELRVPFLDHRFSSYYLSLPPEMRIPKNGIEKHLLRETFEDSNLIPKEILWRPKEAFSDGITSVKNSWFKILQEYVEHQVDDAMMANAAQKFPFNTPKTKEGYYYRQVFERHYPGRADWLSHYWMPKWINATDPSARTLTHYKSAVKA
Chain of UniProt P55273 (P55273 whole entry): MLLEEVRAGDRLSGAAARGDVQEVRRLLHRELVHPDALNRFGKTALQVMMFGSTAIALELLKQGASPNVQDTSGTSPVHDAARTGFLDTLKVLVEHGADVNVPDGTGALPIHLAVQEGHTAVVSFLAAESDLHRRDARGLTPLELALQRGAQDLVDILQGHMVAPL
Chain of UniProt P13010 (P13010 whole entry): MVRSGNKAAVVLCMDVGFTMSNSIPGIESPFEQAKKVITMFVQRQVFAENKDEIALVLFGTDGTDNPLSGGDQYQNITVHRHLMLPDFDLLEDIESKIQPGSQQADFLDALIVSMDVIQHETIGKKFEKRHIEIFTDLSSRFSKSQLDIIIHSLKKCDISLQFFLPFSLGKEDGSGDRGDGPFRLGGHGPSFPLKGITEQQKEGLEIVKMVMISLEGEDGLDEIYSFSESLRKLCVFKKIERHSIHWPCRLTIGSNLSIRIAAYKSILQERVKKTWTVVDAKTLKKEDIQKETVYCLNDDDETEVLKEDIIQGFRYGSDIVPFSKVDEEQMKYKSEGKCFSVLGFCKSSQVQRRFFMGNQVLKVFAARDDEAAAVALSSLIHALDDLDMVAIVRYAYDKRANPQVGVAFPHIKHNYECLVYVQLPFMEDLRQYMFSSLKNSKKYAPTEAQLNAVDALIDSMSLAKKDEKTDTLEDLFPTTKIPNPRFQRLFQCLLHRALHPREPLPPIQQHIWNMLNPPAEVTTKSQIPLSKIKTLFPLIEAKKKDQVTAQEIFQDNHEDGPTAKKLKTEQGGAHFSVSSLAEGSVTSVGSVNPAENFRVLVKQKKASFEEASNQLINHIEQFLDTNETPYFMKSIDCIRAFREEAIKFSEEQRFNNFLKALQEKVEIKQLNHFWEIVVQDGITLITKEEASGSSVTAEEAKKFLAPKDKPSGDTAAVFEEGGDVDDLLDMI
Chain of UniProt P60228 (P60228 whole entry): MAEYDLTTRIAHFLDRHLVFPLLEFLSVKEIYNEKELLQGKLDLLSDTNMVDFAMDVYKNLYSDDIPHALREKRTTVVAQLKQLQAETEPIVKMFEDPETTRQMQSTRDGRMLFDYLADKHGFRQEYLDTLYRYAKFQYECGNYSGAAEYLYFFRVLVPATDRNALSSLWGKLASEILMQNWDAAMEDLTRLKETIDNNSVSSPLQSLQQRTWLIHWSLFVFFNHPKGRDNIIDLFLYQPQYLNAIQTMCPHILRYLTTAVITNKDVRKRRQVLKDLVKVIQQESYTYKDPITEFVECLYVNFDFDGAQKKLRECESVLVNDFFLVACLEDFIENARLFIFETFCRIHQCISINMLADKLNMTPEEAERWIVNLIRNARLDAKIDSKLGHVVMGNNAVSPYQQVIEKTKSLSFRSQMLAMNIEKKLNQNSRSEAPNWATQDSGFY
Chain of UniProt P05114 (P05114 whole entry): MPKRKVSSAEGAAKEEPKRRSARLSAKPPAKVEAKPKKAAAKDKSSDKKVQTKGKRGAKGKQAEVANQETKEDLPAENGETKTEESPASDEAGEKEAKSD
Chain of UniProt Q00653 (Q00653 whole entry): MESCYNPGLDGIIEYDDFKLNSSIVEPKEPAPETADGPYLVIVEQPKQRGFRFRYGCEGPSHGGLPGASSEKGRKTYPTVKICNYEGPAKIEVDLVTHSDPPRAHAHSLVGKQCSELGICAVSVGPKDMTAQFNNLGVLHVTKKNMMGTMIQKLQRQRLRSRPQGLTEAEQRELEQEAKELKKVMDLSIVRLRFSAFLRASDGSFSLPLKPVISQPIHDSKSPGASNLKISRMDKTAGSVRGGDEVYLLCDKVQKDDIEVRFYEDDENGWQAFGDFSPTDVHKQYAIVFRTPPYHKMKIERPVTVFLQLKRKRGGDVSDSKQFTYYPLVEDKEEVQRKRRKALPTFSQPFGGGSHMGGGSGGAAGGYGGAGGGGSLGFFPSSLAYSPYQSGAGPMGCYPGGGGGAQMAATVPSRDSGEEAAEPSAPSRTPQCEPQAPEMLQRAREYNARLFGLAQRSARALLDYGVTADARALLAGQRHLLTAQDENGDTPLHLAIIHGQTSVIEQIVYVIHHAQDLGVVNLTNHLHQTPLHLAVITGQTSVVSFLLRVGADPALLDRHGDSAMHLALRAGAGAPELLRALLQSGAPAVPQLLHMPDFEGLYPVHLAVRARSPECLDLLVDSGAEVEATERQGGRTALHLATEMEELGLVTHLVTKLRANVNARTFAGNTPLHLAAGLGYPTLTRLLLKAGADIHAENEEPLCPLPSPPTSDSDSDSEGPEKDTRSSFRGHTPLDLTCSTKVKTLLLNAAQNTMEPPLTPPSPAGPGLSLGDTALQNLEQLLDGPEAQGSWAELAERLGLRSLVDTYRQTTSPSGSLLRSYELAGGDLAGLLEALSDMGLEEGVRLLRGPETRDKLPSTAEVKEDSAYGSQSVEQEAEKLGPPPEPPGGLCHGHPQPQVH
Chain of UniProt P27707 (P27707 whole entry, looked up): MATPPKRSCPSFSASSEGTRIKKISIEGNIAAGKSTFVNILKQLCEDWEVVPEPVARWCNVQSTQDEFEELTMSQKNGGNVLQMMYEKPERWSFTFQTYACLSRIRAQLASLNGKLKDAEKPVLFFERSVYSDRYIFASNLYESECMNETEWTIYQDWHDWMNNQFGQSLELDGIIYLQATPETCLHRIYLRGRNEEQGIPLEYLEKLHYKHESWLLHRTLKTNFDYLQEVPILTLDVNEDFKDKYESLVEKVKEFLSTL

Target	NP40-soluble protein abundance (concentration: 1mM)	NP40-soluble protein abundance (concentration: 2mM)	NP40-soluble protein abundance (concentration: 4mM)	NP40-soluble protein abundance (concentration: 6mM)	NP40-soluble protein abundance (concentration: 8mM)	NP40-soluble protein abundance (concentration: 10mM)
ATRN (UniProt O75882)	0.928 ± 0.039	0.947 ± 0.048	0.975 ± 0.015	0.959 ± 0.095	0.896 ± 0.01	0.899 ± 0.057
UniProt Q03933-2|Q03933	0.912 ± 0.029	1.05 ± 0.065	1.05 ± 0.2	1.09 ± 0.17	1.04 ± 0.048	1.01 ± 0.051
UniProt P49748|P49748-3	0.997 ± 0.081	0.989 ± 0.064	0.983 ± 0.027	0.934 ± 0.083	0.986 ± 0.015	0.973 ± 0.045
DCK (UniProt P27707)	0.955 ± 0.067	0.98 ± 0.052	0.914 ± 0.046	0.935 ± 0.093	0.933 ± 0.03	0.948 ± 0.044
C1QBP (UniProt Q07021)	1.15 ± 0.48	0.69 ± 0.36	1.21 ± 0.26	0.585 ± 0.18	1.19 ± 0.24	0.587 ± 0.2
TMEM63A (UniProt O94886)	0.9962 ± 0.0062	1.016 ± 0.004	1.01 ± 0.023	1.0012 ± 0.00078	0.961 ± 0.024	0.979 ± 0.01
IGHMBP2 (UniProt P38935)	1.41 ± 0.11	1.59 ± 0.088	1.84 ± 0.09	2.01 ± 0.13	2.19 ± 0.2	2.4 ± 0.14
RBM25 (UniProt P49756)	1.21 ± 0.074	1.33 ± 0.12	1.68 ± 0.22	2.25 ± 0.24	2.63 ± 0.34	3.08 ± 0.38
UniProt P08243|P08243-2|P08243-3	1.1 ± 0.13	1.1 ± 0.12	1.1 ± 0.11	1.03 ± 0.14	1.15 ± 0.12	1.09 ± 0.097
POLR3D (UniProt P05423)	0.986 ± 0.095	0.962 ± 0.062	0.949 ± 0.071	0.963 ± 0.12	0.965 ± 0.064	0.963 ± 0.065
EIF2S1 (UniProt P05198)	1.04 ± 0.043	1.05 ± 0.034	1.02 ± 0.027	1.04 ± 0.07	1.06 ± 0.053	1.05 ± 0.051
UniProt P50213|H0YLF8	0.98 ± 0.039	0.963 ± 0.04	0.922 ± 0.036	0.95 ± 0.058	0.949 ± 0.057	0.932 ± 0.043
PSMC2 (UniProt P35998)	0.9515 ± 0.0057	0.914 ± 0.029	0.882 ± 0.016	0.908 ± 0.1	0.899 ± 0.053	0.894 ± 0.047
FXR2 (UniProt P51116)	1.68 ± 0.23	1.77 ± 0.15	2.06 ± 0.29	2.24 ± 0.27	2.26 ± 0.3	2.33 ± 0.26
AGA (UniProt P20933)	0.925 ± 0.059	0.964 ± 0.07	0.978 ± 0.079	0.94 ± 0.081	0.914 ± 0.064	0.876 ± 0.071
UniProt P11388|P11388-2|P11388-3|P11388-4	1.31 ± 0.066	1.41 ± 0.062	1.64 ± 0.06	1.76 ± 0.074	1.99 ± 0.11	2.03 ± 0.14
UniProt P60228	0.999 ± 0.024	0.999 ± 0.051	1.08 ± 0.035	1.23 ± 0.063	1.34 ± 0.073	1.49 ± 0.12
CDKN2D (UniProt P55273)	0.959 ± 0.065	0.928 ± 0.036	0.953 ± 0.046	0.953 ± 0.019	0.951 ± 0.024	0.872 ± 0.045
ATF1 (UniProt P18846)	0.986 ± 0.2	0.951 ± 0.033	1.02 ± 0.14	0.999 ± 0.054	0.97 ± 0.074	0.917 ± 0.068
CDKN1B (UniProt P46527)	0.964 ± 0.099	0.998 ± 0.057	0.985 ± 0.08	1.09 ± 0.077	0.919 ± 0.071	0.916 ± 0.1

Target	NP40-soluble protein abundance (concentration: 1mM)	NP40-soluble protein abundance (concentration: 2mM)	NP40-soluble protein abundance (concentration: 4mM)	NP40-soluble protein abundance (concentration: 6mM)	NP40-soluble protein abundance (concentration: 8mM)	NP40-soluble protein abundance (concentration: 10mM)
SNRPA (UniProt P09012)	1.01 ± 0.067	0.989 ± 0.09	0.973 ± 0.093	0.984 ± 0.1	0.992 ± 0.032	0.97 ± 0.006
UniProt P35251|P35251-2	1.23 ± 0.086	1.36 ± 0.093	1.45 ± 0.1	1.58 ± 0.11	1.51 ± 0.069	1.56 ± 0.084
UniProt P62854	0.92 ± 0.095	0.912 ± 0.11	0.911 ± 0.18	0.809 ± 0.13	0.745 ± 0.099	0.843 ± 0.13
UniProt O95639|O95639-2|O95639-3	1.3 ± 0.028	1.38 ± 0.046	1.52 ± 0.06	1.64 ± 0.1	1.7 ± 0.039	1.73 ± 0.078
UniProt P21675|P21675-12|P21675-2|P21675-3|P21675-4|P21675-5|P21675-6|P21675-7|P21675-9	1.11 ± 0.067	1.11 ± 0.048	1.11 ± 0.066	1.15 ± 0.14	1.2 ± 0.079	1.19 ± 0.091
IDH1 (UniProt O75874)	0.993 ± 0.056	0.988 ± 0.038	0.94 ± 0.052	0.94 ± 0.081	0.957 ± 0.04	0.949 ± 0.027
UniProt P38398|P38398-7|P38398-4|P38398-8	1.02 ± 0.011	1.05 ± 0.071	1.03 ± 0.035	1.03 ± 0.086	1.02 ± 0.081	1.06 ± 0.03
UniProt O94925|O94925-3	1.02 ± 0.071	0.968 ± 0.035	0.981 ± 0.078	0.944 ± 0.05	0.978 ± 0.061	0.947 ± 0.039
PRIM2 (UniProt P49643)	1.03 ± 0.057	1.02 ± 0.025	1.02 ± 0.032	1 ± 0.034	1.02 ± 0.028	1.03 ± 0.047
UniProt Q02078-2|Q02078-6	0.954 ± 0.086	0.939 ± 0.046	0.936 ± 0.065	0.926 ± 0.036	0.907 ± 0.032	0.949 ± 0.048
UniProt P13674|P13674-2	1.01 ± 0.0016	1.01 ± 0.022	0.994 ± 0.027	1.03 ± 0.054	1.01 ± 0.034	1.04 ± 0.045
DDX58 (UniProt O95786)	1.06 ± 0.097	1.03 ± 0.063	1 ± 0.05	0.978 ± 0.078	1.03 ± 0.056	1.01 ± 0.055
UniProt P51114|P51114-2	1.644 ± 0.0088	1.79 ± 0.041	2.03 ± 0.048	2.17 ± 0.11	2.32 ± 0.039	2.4 ± 0.045
ARL3 (UniProt P36405)	0.978 ± 0.0088	0.944 ± 0.057	0.937 ± 0.057	0.926 ± 0.066	0.945 ± 0.037	0.946 ± 0.049
SAP30 (UniProt O75446)	0.93 ± 0.092	0.952 ± 0.092	0.907 ± 0.073	0.971 ± 0.15	0.96 ± 0.044	0.915 ± 0.13
SNAP29 (UniProt O95721)	0.967 ± 0.086	0.943 ± 0.043	0.939 ± 0.055	0.967 ± 0.04	0.939 ± 0.036	0.877 ± 0.046
CST3 (UniProt P01034)	0.964 ± 0.083	0.971 ± 0.063	1 ± 0.11	1.03 ± 0.11	1.05 ± 0.15	1.05 ± 0.14
PPT1 (UniProt P50897)	0.942 ± 0.054	0.92 ± 0.019	0.877 ± 0.034	0.957 ± 0.035	0.903 ± 0.016	0.86 ± 0.039
HMGN1 (UniProt P05114)	1.23 ± 0.32	2 ± 0.51	1.5 ± 0.35	1.88 ± 0.89	1.67 ± 0.38	1.95 ± 1.1
UniProt P56381	2.11 ± 1.8	0.927 ± 0.037	0.827 ± 0.014	1.2 ± 0.39	0.93 ± 0.067	0.875 ± 0.046

Target	NP40-soluble protein abundance (concentration: 1mM)	NP40-soluble protein abundance (concentration: 2mM)	NP40-soluble protein abundance (concentration: 4mM)	NP40-soluble protein abundance (concentration: 6mM)	NP40-soluble protein abundance (concentration: 8mM)	NP40-soluble protein abundance (concentration: 10mM)
COX5B (UniProt P10606)	0.9588 ± 0.0074	0.963 ± 0.013	0.966 ± 0.032	1.01 ± 0.028	0.936 ± 0.055	0.929 ± 0.012
JAK1 (UniProt P23458)	1.21 ± 0.015	1.21 ± 0.022	1.23 ± 0.032	1.16 ± 0.043	1.27 ± 0.047	1.26 ± 0.041
UniProt P61225	1.01 ± 0.074	0.921 ± 0.091	0.92 ± 0.082	0.846 ± 0.11	0.932 ± 0.065	0.932 ± 0.016
MTHFD2 (UniProt P13995)	1.02 ± 0.018	1.01 ± 0.02	0.995 ± 0.04	1.01 ± 0.043	1.01 ± 0.032	1 ± 0.026
EMD (UniProt P50402)	1.13 ± 0.096	1.16 ± 0.1	1.14 ± 0.11	1.11 ± 0.1	1.12 ± 0.086	1.15 ± 0.05
UniProt P55769	1.03 ± 0.15	1.06 ± 0.11	1.13 ± 0.13	1.23 ± 0.11	1.28 ± 0.049	1.33 ± 0.24
UROS (UniProt P10746)	0.973 ± 0.029	0.988 ± 0.041	0.98 ± 0.061	0.968 ± 0.038	0.95 ± 0.059	0.927 ± 0.054
ARF3 (UniProt P61204)	1.05 ± 0.21	1.01 ± 0.17	1.04 ± 0.13	0.961 ± 0.23	1.05 ± 0.073	0.996 ± 0.08
UniProt P49354|H0YCW1	1.05 ± 0.088	1.01 ± 0.059	1.03 ± 0.053	0.955 ± 0.12	1.04 ± 0.076	0.996 ± 0.062
CTBS (UniProt Q01459)	0.951 ± 0.04	0.98 ± 0.028	0.939 ± 0.038	0.957 ± 0.038	0.932 ± 0.032	0.955 ± 0.013
UniProt Q00653|Q00653-4	1.006 ± 0.0072	0.99 ± 0.026	0.971 ± 0.025	0.995 ± 0.022	0.965 ± 0.021	0.973 ± 0.012
UniProt P42285	1.07 ± 0.07	1.06 ± 0.035	1.09 ± 0.033	1.07 ± 0.031	1.2 ± 0.013	1.21 ± 0.066
CTDSPL2 (UniProt Q05D32)	1.13 ± 0.11	1.13 ± 0.07	1.27 ± 0.09	1.32 ± 0.082	1.33 ± 0.14	1.47 ± 0.03
UniProt P26639	1 ± 0.1	0.988 ± 0.075	0.95 ± 0.078	0.928 ± 0.11	0.989 ± 0.054	0.949 ± 0.042
XRCC5 (UniProt P13010)	1.04 ± 0.055	1.01 ± 0.051	0.996 ± 0.039	0.961 ± 0.076	1 ± 0.024	0.993 ± 0.057
AP3M2 (UniProt P53677)	1.09 ± 0.019	1.08 ± 0.016	1.13 ± 0.043	1.02 ± 0.047	1.06 ± 0.051	1.08 ± 0.069
UniProt P63218	0.812 ± 0.15	0.735 ± 0.17	0.799 ± 0.22	0.72 ± 0.12	0.77 ± 0.16	0.678 ± 0.18
SGPL1 (UniProt O95470)	1.05 ± 0.14	1.03 ± 0.1	1.02 ± 0.086	0.965 ± 0.094	1.07 ± 0.079	1.06 ± 0.075
PHKA2 (UniProt P46019)	0.975 ± 0.071	0.9386 ± 0.0054	0.92 ± 0.033	0.932 ± 0.087	0.95 ± 0.028	0.919 ± 0.029
ACSL3 (UniProt O95573)	1.02 ± 0.05	1.05 ± 0.028	1.03 ± 0.036	1 ± 0.11	1.03 ± 0.041	1.01 ± 0.031
